rCAG binder – molecules binding r(CAG) RNA repeats; 370,000 compounds, 1.3% hits; r(CAG) RNA repeat, TO-PRO-1 dye displacement fluorescence; inhibition, % at 3 µM;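 active means inhibition above the plate cutoff, the mean of all test compounds on that plate plus 3 SD, cut at about 35% in these data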;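 further: 0% = DMSO alone and 100% = 100 µM mitoxantrone as full dye displacement; higher means more dye released from RNA so lower well fluorescence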
KLK7 zymogen act – activates the human kallikrein-7 zymogen. P49862. purified proKLK7, EDANS-DABCYL substrate fluorescence; 100% is mature enzyme control, 0% vehicle. activation, % at 7 µM. 370,000 compounds, 0.9% hits. AID 652039;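 active means activation above the mean of all tested compounds plus 3 SD, computed per campaign excluding outliers beyond control limits, cut at about 13% in these data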
Pemphigus Ab inh – blocks pemphigus antibody binding to human desmoglein-3. AID 588358. 310,000 compounds, 0.48% hits. P32926. binding (percent of control), % at 10 µM. DSG3-coupled beads, scFv-anti-DSG3-GFP binding, flow cytometry; hits give low values;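 active means binding more than 3 SD below its plate's average and above zero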;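 further: hits lower antibody fragment binding to DSG3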
MPTP inh – blocks calcium-induced mitochondrial swelling; isolated mouse mitochondria, Ca2+ swelling absorbance, 30 min; inhibition, % at 10 µM; 360,000 compounds, 1.4% hits; AID 602449;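 active means inhibition of 50% or more, scaled per plate between neutral and stimulator controls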;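 further: 0% = DMSO wells given calcium and 100% = 1 mM EGTA wells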
ADAM10 inh – ADAM10 inhibition, QFRET primary screen; recombinant ADAM10, EDANS/DABCYL FRET peptide cleavage, 3 h; 370,000 compounds, 0.62% hits; inhibition, % at 7 µM;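 active means inhibition above a per-campaign cutoff equal to the mean of compounds falling between control-based bounds plus 3 SD, cut at about 20% in these data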;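 further: 0% = DMSO wells while the 100% control is not disclosed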
ADAM17 inh – inhibits human ADAM17; P78536; recombinant ADAM17, EDANS/DABCYL FRET peptide cleavage; inhibition, % at 6.95 µM; 370,000 compounds, 0.83% hits; AID 720648;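 active means inhibition above the mean of compounds lying between control limits plus 3 SD, set per campaign, cut at about 8.5% in these data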;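 further: 0% = DMSO-only wells as the low control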
rCAG bind conf – r(CAG) RNA repeat binding, confirmation. AID 652065. shares compounds with rCAG binder. TO-PRO-1 dye displacement fluorescence. 4,300 compounds, 70% hits. inhibition, % at 3 µM;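 active means inhibition above a per-plate cutoff, the mean inhibition of sample wells plus 3 SD, cut at about 35% in these data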;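 further: loss of TO-PRO-1 fluorescence as compound displaces dye from 1x1 AA loop RNA; 0% = DMSO only wells and 100% = 100 µM mitoxantrone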
dCAG dye counter – counter-screen for rCAG RNA binders: DNA CAG dye complex inhibitors; d(CAG) DNA oligo TO-PRO-1 dye displacement, fluorescence; 4,300 compounds, 94% hits; AID 652068; shares compounds with rCAG binder; inhibition, % at 3 µM;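 active means inhibition above its plate's cutoff, the mean test-well inhibition plus 3 SD, cut at about 4.8% in these data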;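 further: 0% = DNA dye mix with DMSO and 100% = 100 µM mitoxantrone; hits displace the dye from DNA and so lower well fluorescence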
* hit, by the source's call; i = inactive; . = no result given. In the library only some 4.7% were active in any assay of this set; here they are far more common.

SMILES	rCAG binder	KLK7 zymogen act	Pemphigus Ab inh	MPTP inh	ADAM10 inh	ADAM17 inh	rCAG bind conf	dCAG dye counter
COc1cc(/C=C2\C(=N)N3N=C(S(C)(=O)=O)SC3=NC2=O)cc(OC)c1OCCOc1cccc(C)c1	51*	-1	113	3	-2	-5	89*	69*
CC1(C)CC(NC(=O)c2ccc(-c3ccc([N+](=O)[O-])cc3)o2)CC(C)(C)N1	12	-1	102	0	-20	-3	.	.
O=C(Nc1ccc(S(=O)(=O)Nc2nccs2)cc1)c1ccc(N2C(=O)c3ccccc3C2=O)cc1	45*	0	97	5	9	-1	56*	24*
Cc1ccc(NC(=S)NNC(=O)CSc2nc3ccccc3c(=O)n2-c2ccc(C)cc2)cc1	45*	0	.	3	6	5	45*	20*
COc1ccc2c(C)cc(=S)[nH]c2c1	8	-1	97	0	-22	-15	.	.
CCOC(=O)C1(Cc2ccccc2C)CCCN(C(=O)c2ccc(C(C)=O)s2)C1 (centres undefined)	1	0	101	-1	0	0	.	.
O=C(N/N=C\C=C\c1ccco1)c1cc(-c2ccc3ccccc3c2)n[nH]1	44*	-1	95	4	1	1	34	20*
O=C1OC(c2cccs2)=N/C1=C\c1ccc(-c2ccccc2Cl)o1	40*	0	112	0	-1	-2	37*	16*
COc1ccc(/C=C2/S/C(=N/S(=O)(=O)Cc3ccccc3)NC2=O)cc1OC	53*	0	106	2	-19	-9	44*	12*
CCOC1=C2CN(S(=O)(=O)c3ccc(C)cc3)[C@H](c3ccccc3)C[C@@H]2N(S(=O)(=O)c2ccc(C)cc2)[C@H](c2ccccc2)C1	2	0	.	0	-6	-2	.	.
NC(=O)Nc1ccc(Nc2ccccc2)cc1	1	0	99	1	7	1	.	.
CCc1cc(=O)oc2cc(C)c(CN3CCCC3)c(O)c12	36*	-2	102	5	-2	-1	31	13*
Cc1occc1C(=O)N/N=C/c1ccc(-c2ccccc2)cc1	5	0	106	-1	8	0	.	.
S=c1[nH]nc(-c2cc(-c3ccccc3)n[nH]2)n1/N=C/c1cccc2ccccc12	79*	-1	.	.	-2	0	78*	40*
O=C1CS/C(=N/N=C/c2ccccc2OS(=O)(=O)c2ccccc2)N1	27	-1	126	5	6	1	.	.
O=C(N/N=C/c1cn(-c2ccccc2)nc1-c1cccs1)c1ccccc1F	.	.	89	2	.	.	.	.
COC(=O)c1c(NC(=O)/C=C/C(=O)O)sc(C)c1-c1ccc(C(C)C)cc1	52*	0	96	1	-7	-3	51*	16*
Cc1ccccc1C(=O)N1CCC[C@@H]1C(=O)N1CCC[C@H]1C(=O)NCc1ccccc1	-2	0	.	.	-2	-3	.	.
COc1ccc(OC)c(C2C3=C(CC(C)(C)CC3=O)Nc3nnnn32)c1 (centres undefined)	1	-3	129	0	-20	-9	.	.
O=C1C(c2cc(=O)c3ccccc3[nH]2)=C(O)c2ccccc21	63*	0	93	6	5	2	36*	8.5*
S=c1[nH]nc(-c2cc(-c3ccccc3)n[nH]2)n1/N=C/C=C/c1ccco1	41*	0	110	2	-3	-1	51*	24*
Cc1ccc(C(=O)N2CCC(C(=O)c3c(C)cc(C)cc3C)CC2)cc1	-6	0	100	0	0	1	.	.
COc1cc2c(cc1NC(=O)CSc1nnc(-c3cnccn3)n1-c1ccc(C)cc1)oc1ccccc12	9	0	.	.	-4	0	.	.
CC(C)/C=C/C(=O)N1CCC(N2CCC(C(=O)NCC3CCCO3)CC2)CC1 (centres undefined)	2	-1	100	0	-21	-7	.	.
COc1cccc(-n2c(C)cc(/C=C3/C(=N)N4C(=NC3=O)SN=C4S(C)(=O)=O)c2C)c1	65*	0	132	12	-19	-5	79*	50*
SMILES	rCAG binder	KLK7 zymogen act	Pemphigus Ab inh	MPTP inh	ADAM10 inh	ADAM17 inh	rCAG bind conf	dCAG dye counter
O=C(/C(=N/N=C/c1ccc(O)c(O)c1O)c1ccccc1)c1ccccc1	61*	0	77	17	17	8	74*	42*
O=C(COc1ccc2c(-c3ccccc3)cc(=O)oc2c1)NC(Cc1c[nH]c2ccccc12)C(=O)O (centres undefined)	54*	1	91	0	-13	-5	49*	12*
O=C(NCc1ccccc1)[C@@H]1CCCN1C(=O)[C@H]1CCCN1C(=O)c1ccccc1Cl	1	0	.	.	-3	-2	.	.
Cn1cc(CC(=O)Nc2ccc(Nc3cccnc3)cc2)c2ccccc21	4	0	.	.	-3	-4	.	.
Cc1nn(-c2ccccc2)c2sc(-c3n[nH]c(=S)o3)cc12	65*	-21	105	12	i	-242	32	8.0*
COc1ccc(-c2ccc3c(c2)S(=O)(=O)c2cccc(C(=O)NC4CC4)c2C3=O)cc1OC	2	0	95	1	-9	-5	.	.
Cc1cccc(C=NNc2cc(C)c3cccc(C)c3n2)n1	5	-64	.	.	-5	1	.	.
CC(C)c1ccc(/C=N/n2c(COc3ccccc3)n[nH]c2=S)cc1	36*	0	96	1	9	-2	48*	11*
CC(NC(=O)/C(C#N)=C/c1cn[nH]c1-c1ccccc1)c1ccccc1 (centres undefined)	-2	0	104	-1	-2	1	.	.
COc1ccc(C2CC(=O)C(c3ccc(C(C)=O)cc3)=CN2Cc2ccccc2)cc1 (centres undefined)	3	0	.	.	-74	-18	.	.
Cc1ccc(-c2nc(CS(=O)CC(=O)NCc3ccc(Cl)cc3)c(C)o2)cc1 (centres undefined)	0	0	101	0	-6	0	.	.
O=C(NCc1ccc(Cl)cc1)C1CCCN(c2ncccn2)C1 (centres undefined)	-1	0	.	.	-17	-6	.	.
N#Cc1ccc(NC(=O)CSc2cn[nH]n2)cc1	3	0	107	0	5	-2	.	.

Source: PubChem BioAssay
